Hits are enriched below; roughly 3.4% of the tested compounds scored in any of these assays.
PGC1a acetyl inh = modulators of PGC1a acetylation | 350,000 tested, 0.17% active | U2OS PGC1a acetylation, AlphaScreen anti-acetyl-lysine; with virally co-expressed GCN5 acetyltransferase | inhibition, % at 15.6 µM | AID 651687;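 active = every replicate shows inhibition of at least 40%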;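 also: 0% = neutral control wells and 100% = positive control wells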
LGR2 antag = inhibitors of bursicon-induced Drosophila LGR2 receptor cAMP signaling; HEK293 LGR2, CRE-luciferase, bursicon-stimulated, 4 h; inhibition, % at 9.99 µM; 380,000 tested, 0.35% active; AID 720647;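 active = drop in luminescence signal, shown as inhibition above about 50% in the replicate tests, limit read from the data, passing the limit was not always enough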;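 also: agonist challenge used bursicon conditioned medium at about half maximal strength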
rRNA inh HTS = selective bacterial rRNA inhibition in E. coli. E. coli WT GFP vs humanized-ribosome RFP mutants, fluorescence, 24 h; active compounds read low; DMSO median 0, no signal -100. 350,000 tested, 1.6% active. GFP signal change (wild-type ribosome), % (test concentration not listed). AID 720706;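 active = significant combined selectivity score with lowered wild-type GFP, culture density cut under 30%, mutant RFP and density less affected; inactive = any of these conditions unmet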
PAX8 reporter = lowers PAX8-driven luciferase in RMG-I cells; RMG-I TPO-luciferase reporter, SteadyGlo, 24 h; inhibition, % at 12.6 µM; 360,000 tested, 1.2% active; AID 652154;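 active = mean replicate inhibition at least 60% with every replicate also reaching 60%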;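 also: luciferase light reporting Pax8 driven TPO promoter activity; plate controls were median of neutral control wells for no effect and mitoxantrone controls for full effect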
SIRT5 inh = sirtuin-5 (human) deacylase inhibition; Purified SirT5, succinyl-peptide AMC, trypsin-coupled fluorescence; inhibition, % at 15 µM; 330,000 tested, 1.1% active; AID 652115; in the data active = inhibition above about 15%
Target sequence (Q9NXA8 whole entry, looked up): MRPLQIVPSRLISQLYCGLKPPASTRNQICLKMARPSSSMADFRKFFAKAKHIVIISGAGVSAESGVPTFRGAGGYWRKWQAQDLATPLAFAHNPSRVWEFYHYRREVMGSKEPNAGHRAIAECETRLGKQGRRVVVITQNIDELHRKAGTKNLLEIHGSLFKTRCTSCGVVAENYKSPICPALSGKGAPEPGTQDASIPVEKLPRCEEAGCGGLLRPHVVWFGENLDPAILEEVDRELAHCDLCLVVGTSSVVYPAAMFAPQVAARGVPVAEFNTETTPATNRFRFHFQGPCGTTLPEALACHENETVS
EWS-Fli block = blocks EWS/Fli oncoprotein-driven transcription; 350,000 tested, 0.67% active; AID 651661; inhibition, % at 12.6 µM; A673 NR0B1-luciferase reporter, viability-normalised;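 active = mean inhibition of at least 50% after viability correction, with every replicate also passing that limit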;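 also: firefly luciferase signal divided by Alamar Blue viability fluorescence both relative to DMSO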
* = called active by the depositor; ? = inconclusive; · = no result shown; ! = not confirmed by another sample.

SMILES | PGC1a acetyl inh | LGR2 antag | rRNA inh HTS | PAX8 reporter | SIRT5 inh | EWS-Fli block
COCC(=O)Nc1ccc2c(c1)OC[C@H](C)N(CCc1ccccc1)C[C@H](C)[C@@H](OC)CN(C)C2=O | · | · | -7.7 | · | · | ·
NS(=O)(=O)c1ccc(N=Nc2ccc(O)c3ncccc23)cc1 | · | 6.6 | 13.5 | 59.9 | 3.0 | 24.0
COc1cccc(-c2cc(C(=O)Nc3cccc(O)c3)no2)c1 | -12.3 | 78.7* | · | · | · | ·
C[C@@H]1CN([C@@H](C)CO)C(=O)Cc2cc(NC(=O)Nc3ccc4c(c3)OCO4)ccc2O[C@H]1CN(C)Cc1ccc(Cl)c(Cl)c1 | 1.5 | 1.6 | -0.8 | 15.7 | 3.5 | 4.6
C[C@H]1CN([C@@H](C)CO)C(=O)c2cc(NC(=O)Nc3ccc4c(c3)OCO4)ccc2O[C@H]1CN(C)C(=O)Nc1ccc2c(c1)OCO2 | -1.6 | -0.6 | -4.0 | -21.3 | 16.4* | 7.9
O=C(Nc1nc2ccccc2s1)c1ccccc1 | 0.1 | -12.8 | -36.6 | -87.8 | -2.0 | -24.7
COc1cccc(C(=O)NNC(=O)Cc2ccc(Cl)cc2)c1 | · | 18.5 | -20.6* | 16.2 | -2.9 | 8.7
CN1C(=O)c2cc(NC(=O)C3CC3)ccc2OC[C@H]2O[C@@H](CC(=O)NCc3ccccc3F)CC[C@@H]21 | 6.2 | -6.6 | -0.4 | -15.9 | 4.2 | -0.8
CCCNC(=O)Nc1ccc2c(c1)OC[C@H](C)N(CCC(F)(F)F)C[C@H](C)[C@H](OC)CN(C)C2=O | 18.1 | 17.5 | 0.6 | -20.1 | 3.2 | 4.5
C[C@H]1CN([C@@H](C)CO)C(=O)c2c(c3ccccc3n2C)-c2ccccc2CO[C@@H]1CN(C)Cc1ccccc1C(F)(F)F | · | 22.6 | -0.3 | 36.3 | 1.8 | -13.1
COc1ccc(CN(C)C[C@@H]2Oc3ccc(NC(=O)Cc4ccccc4)cc3CC(=O)N([C@@H](C)CO)C[C@H]2C)cc1 | -4.5 | -15.0 | 2.4 | -17.9 | 2.5 | 6.3
C[C@@H]1CCCCO[C@@H](CN(C)S(=O)(=O)c2ccc(Cl)cc2)[C@H](C)CN([C@@H](C)CO)C(=O)c2cc(N(C)C)ccc2O1 | 2.3 | 12.8 | -8.4 | 79.3* | · | 1.5
C[C@@H]1CN([C@@H](C)CO)C(=O)c2cc(Br)cnc2O[C@H]1CN(C)C(=O)c1ccccc1F | -16.8 | -6.3 | 6.1 | -16.1 | 15.1*! | 3.1
O=C1N[C@@H](Cc2ccccc2)COCc2cnnn2CC[C@@H]1Cc1cccc(F)c1 | · | · | 0.7 | · | · | ·
CC/C(CC(=O)C(F)(F)F)=N\NC(=O)/C(C#N)=C/N(C)C | -7.4 | 10.6 | 11.9 | 0.9 | 18.1* | 6.8
CC(C(=O)NCc1cccs1)N1C(=O)c2ccccc2C1=O (stereo not drawn) | · | 4.6 | 15.4 | · | 18.8* | ·
Cc1cc(C(c2ccc(O)cc2)c2cc(C)c(O)cc2C)c(C)cc1O | -5.2 | 7.8 | -37.4* | 18.1 | -0.2 | 17.7
CN1c2ccc(-c3ccc(C#N)cc3)cc2[C@@H]2[C@@H](CCN2C(=O)CC2CC2)[C@H]1CO | -16.1 | -12.0 | -5.5 | -0.9 | -18.8 | -0.5
CCOc1ccc(OCCn2c(=S)[nH]c3c(N)ncnc32)cc1 | 1.9 | -3.2 | -31.4* | 4.1 | 2.2 | 0.3
CCCN1C[C@@H](C)[C@@H](OC)CN(C)C(=O)c2ccc(NC(=O)c3cccc(OC)c3)cc2OC[C@H]1C | -3.7 | 13.3 | 0.4 | · | 1.7 | 9.7
O=C1/C(=C\c2ccco2)SC(=S)N1C1CCS(=O)(=O)C1 (stereo not drawn) | 2.9 | 21.0 | 1.2 | 14.9 | 3.7 | 7.1
CCOC(=O)c1c(C)nc(C)c(C(=O)OCC)c1-c1ccc(OC)cc1 | -4.4 | -0.9 | -38.0* | · | 25.6* | 13.2
N#C/C(=C\c1c[nH]c2ccccc12)C(=O)NC1CC1 | -17.3 | -46.9 | -10.2 | -110.0 | 0.0 | -165.7
O=C(Cc1cccc(NC(=O)C2CCCN(C(=O)CCc3ccccc3)C2)c1)Nc1cccc(C(=O)N2CCOCC2)c1 (stereo not drawn) | 2.8 | -2.9 | -1.4 | 8.0 | -2.6 | 0.7
CCOc1ccccc1N1CCN(C(=O)CN2C(=O)NC3(CCCC3)C2=O)CC1 | -10.6 | 9.4 | 16.1 | 5.7 | -4.1 | 2.1
SMILES | PGC1a acetyl inh | LGR2 antag | rRNA inh HTS | PAX8 reporter | SIRT5 inh | EWS-Fli block
CCCc1nnc(NC(=O)CCS(=O)(=O)c2ccccc2)s1 | · | 10.5 | 7.7 | 78.0* | -1.7 | -25.5
Cc1onc(C(=O)N2CCN(c3ccccc3)CC2)c1[N+](=O)[O-] | 2.5 | -10.3 | 3.7 | 15.0 | -2.8 | ·
O=C(/C=C/c1ccc(Cl)cc1Cl)N1CCN(c2ccccc2[N+](=O)[O-])CC1 | · | -0.1 | -6.9 | 118.6* | -2.9 | 3.0
CCN(c1ccccc1)S(=O)(=O)c1ccc(OC)c(NC(=O)Cc2ccc(F)cc2)c1 | ? | 3.7 | -5.1 | 6.3 | 60.7* | -1.2
C[C@H](CO)N1C[C@H](C)[C@H](CN(C)S(=O)(=O)c2ccc(Cl)cc2)OCCCC[C@H](C)Oc2ccc(NC(=O)Nc3ccc(C(F)(F)F)cc3)cc2C1=O | 6.3 | 16.9 | -3.6 | 77.9* | · | -19.8
O=C(CCc1c[nH]c2ccccc12)N1CCN(c2ccc(O)cc2)CC1 | -6.1 | 15.1 | -29.1* | 19.8 | 3.4 | -38.0
C=CCn1c(-c2ccc(OC)cc2)csc1=Nc1c(C)n(C)n(-c2ccccc2)c1=O | 1.5 | · | · | · | · | ·
COc1cccc(C(=O)O/N=C(\N)c2ccccn2)c1OC | · | 69.5* | 1.8 | 3.3 | -2.8 | -85.7
O=C1N[C@H](c2ccccc2)COCc2cnnn2CC[C@@H]1Cc1ccc(-c2ccccc2)cc1 | · | · | -5.8 | · | · | ·
CC(C)C[C@@H]1NC(=O)[C@H](Cc2ccccc2)N(C)C(=O)[C@H](C)NC(=O)c2ccccc2NC(=O)[C@H](Cc2ccc(O)cc2)N(C)C1=O | 4.4 | 16.9 | · | · | · | 20.2
S=C(Nc1ccc(N2CCOCC2)cc1)Nc1ccc2snnc2c1 | · | -26.3 | -20.1* | -10.6 | -6.0 | -8.9
CNC[C@H]1Oc2cc(-c3cncnc3)ccc2S(=O)(=O)N([C@H](C)CO)C[C@@H]1C | 9.0 | -5.1 | 4.9 | · | -8.7 | 10.9
COC(=O)C1=C(C)N(Cc2ccc(C(F)(F)F)cc2)C(=NCc2ccc(OC)cc2)NC1c1cccc(Cl)c1 (stereo not drawn) | · | · | 8.6 | 14.6 | · | -13.9
C[C@H](CO)N1C[C@H](C)[C@@H](CN(C)C(=O)NC2CCCCC2)Oc2cc(C#Cc3cccc(F)c3)ccc2S1(=O)=O | -10.4 | 21.7 | -1.3 | 16.1 | · | 1.1
COc1ccc(-c2c[n+](CC(=O)OC3CC(C)CCC3C(C)C)c3n2CCC3)cc1 (stereo not drawn) | 1.0 | 33.7 | -48.5 | 91.3* | 8.6 | 21.2
COc1ccccc1C#Cc1ccc([C@@H]2[C@@H](CO)N(C(=O)C3CCCCC3)[C@H]2C#N)cc1 | -24.0 | 17.8 | 1.3 | 85.0* | -0.3 | 10.1

Bioassay records: PubChem, Broad Institute
